Screens (PubChem BioAssay)
A selection: hits, their analogues and other compounds. The true share with any hit is near 18%.
TDP1 inh: inhibitors of human tyrosyl-DNA phosphodiesterase TDP1 | Potency, µM (top dose mostly 130 µM), usual class: inhibitors | AID 485290 | recombinant TDP1, AlphaScreen DNA substrate cleavage | 350,000 compounds, 0.28% hits; also: nearly all actives have a fitted effect of over 40% in size
Target sequence (Q9NUW8 whole entry, looked up): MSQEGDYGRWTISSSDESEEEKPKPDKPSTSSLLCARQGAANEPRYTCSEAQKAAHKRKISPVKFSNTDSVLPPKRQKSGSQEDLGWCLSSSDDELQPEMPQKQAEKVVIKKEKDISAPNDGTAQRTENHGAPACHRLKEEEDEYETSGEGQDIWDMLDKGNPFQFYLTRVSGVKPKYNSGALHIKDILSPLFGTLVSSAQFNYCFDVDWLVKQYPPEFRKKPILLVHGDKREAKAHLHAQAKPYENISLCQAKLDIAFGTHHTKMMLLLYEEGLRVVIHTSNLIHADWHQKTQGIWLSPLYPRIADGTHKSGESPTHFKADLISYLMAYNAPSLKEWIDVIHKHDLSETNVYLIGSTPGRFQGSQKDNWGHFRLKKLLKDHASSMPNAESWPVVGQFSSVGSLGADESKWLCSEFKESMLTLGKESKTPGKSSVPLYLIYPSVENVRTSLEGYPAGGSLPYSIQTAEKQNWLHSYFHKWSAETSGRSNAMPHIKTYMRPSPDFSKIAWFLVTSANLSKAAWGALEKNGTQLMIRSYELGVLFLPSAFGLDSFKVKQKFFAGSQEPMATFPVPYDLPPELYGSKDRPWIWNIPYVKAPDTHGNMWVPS
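Here, a 5' biotin and 3' phosphotyrosine-FITC DNA oligonucleotide reports Tdp1 activity: intact substrate bridges AlphaScreen beads, while cleavage leaves a 3' phosphate and drops signal. All incubations at room temperature.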
TDP1 cell CPT: DT40-hTDP1 cell growth loss with CPT. chicken DT40 Tdp1-/-;hTDP1 cells + 20 nM CPT, ATP luminescence, 48 h. Potency, µM (doses to about 46.2 µM), hits mostly inhibitors. 420,000 compounds, 12% hits. AID 686979; also: nearly all actives have a fitted effect of over 55% in size
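Chicken DT40 Tdp1-/- cells stably complemented with human TDP1 were seeded at 400 cells/well in medium containing 20 nM camptothecin, exposed to pin-transferred compounds, and grown at 37 °C for at least 48 hr. Viability was read as ATP luminescence.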
IL-1B inflam inh: blocks inflammasome-driven IL-1 beta release | THP-1 LPS/ATP IL-1B secretion, AlphaLISA, 16 h; stronger effect = lower value | activity change, % at 57.5 µM | 360,000 compounds, 4.7% hits | AID 743279; in the data active = activity change below about -50%; inconclusive = mostly about -30% to -49%
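THP-1 cells pretreated 1 hr with compounds (up to 57.5 uM final), then stimulated with LPS (250 ng/mL final) plus ATP (1.25 mM final); secreted IL-1B measured by AlphaLISA after 16 hr, decreased signal indicating inhibition.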
HepG2 tox: counter-screen for TGF-b inhibitors: cytotoxicity in HepG2 cells; HepG2 CAGA-GFP viability, ATP luminescence, 18 h; Potency, µM (doses to about 46.1 µM), hits mostly cytotoxic; 410,000 compounds, 0.76% hits; AID 588856
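CellTiter-Glo luminescence gave cytotoxicity after 18 hours at 37 degrees C. The cells were HepG2 CAGA-GFP in 1% FBS DMEM, stimulated with 500 pg/mL TGF-beta after compound addition. %Activity was normalised to no-cell wells (complete cell-killing) and DMSO (no toxicity), and curves were fitted and classified.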
TGFb inhibitor: TGF-b pathway inhibition. Potency, µM (highest dose often 46.1 µM), hits mostly inhibitors. HepG2 CAGA-GFP TGF-b/SMAD3 reporter, GFP fluorescence, 18 h; TGF-beta stimulated, 500 pg/mL final. AID 588855. 410,000 compounds, 1.2% hits; also: nearly all actives have a fitted effect of over 65% in size
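Cell-based qHTS in HEPG2 carrying a CAGA-GFP Smad reporter; compounds added before 500 pg/mL final TGF-beta, 18 h incubation at 37 degrees C, GFP fluorescence quantified per cell by imaging cytometry.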
DT40 TDP1 no CPT: qHTS for Inhibitors of human tyrosyl-DNA phosphodiesterase 1 (TDP1): qHTS in cells in absence of CPT | 420,000 compounds, 15% hits | DT40 Tdp1-/- hTDP1 cells, no CPT, ATP luminescence, 48 h | Potency, µM (highest dose often 46.2 µM), actives largely listed as inhibitors; also: nearly all actives have a fitted effect of over 55% in size
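Chicken DT40 Tdp1-/- cells stably complemented with human TDP1 were seeded at 400 cells/well with DMSO in place of 20 nM camptothecin. After compound pinning, cells grew at least 48 hr at 37 °C; viability read by CellTiter-Glo luminescence.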
Hits are given with their value; n = inactive; u = inconclusive; x = no result given; [ ] = remark or other dose. Unless noted, calls follow the shape of the dose curve; as a rule, active = well fitted curve in the direction sought with a large enough effect; inconclusive = small, poorly fitted or top-dose-only effect, or another doubt; inactive = no such curve, though single readings can be large; an effect the other way counts as inactive or inconclusive.

SMILES	TDP1 inh	TDP1 cell CPT	IL-1B inflam inh	HepG2 tox	TGFb inhibitor	DT40 TDP1 no CPT
CCOc1ccc(NC(=O)NC(C)c2c(-n3cccc3)sc(C)c2C)cc1 (stereo unspecified)	n	u	x	n	x	u
O=c1c(Cl)c(N2CCN(c3ccccc3)CC2)cnn1C12CC3CC(CC(C3)C1)C2	n	25.9µM	n	n	n	23.1µM
CCO[C@H]1OC(C(=O)N2CCCCCCC2)=C[C@@H](c2ccccc2)[C@@H]1CCCO	n	u	n	n	n	u
Cc1cc(NCCCn2ccnc2)n2nc(C)c(-c3ccccc3)c2n1	n	u	n	n	n	n
Cc1cc(C)c(S(=O)(=O)NCc2nc3nc(C)cc(C)n3n2)c(C)c1	x	n	n	n	n	n
COc1ccc(N2CCN(c3ncnc4onc(-c5ccc(F)cc5)c34)CC2)cc1	n	u	x	n	n	u
COc1cccc(-n2c(SCC(=O)Nc3cc(C)ccc3C)nc3c(oc4ccccc43)c2=O)c1	n	u	x	n	n	13µM
CN1CCN(C(=S)NC(CC(=O)c2ccccc2)c2ccccc2)CC1 (stereo unspecified)	n	n	-52	n	n	n
CCOC(=O)C1=C(C)Nc2ccccc2N/C1=N\S(=O)(=O)c1cc(C(=O)O)ccc1Cl	x	n	n	n	n	n
O=c1oc2cc(O)ccc2c2oc3cc(O)ccc3c12	n	u	n	n	n	23.1µM
O=C(CCS(=O)(=O)c1ccc(Br)s1)Nc1cc(C(F)(F)F)cc(C(F)(F)F)c1	n	14.6µM	x	15.8µM	u	20.6µM
CCOc1ccc2[nH]c3c(NCCN(CC)CC)ncnc3c2c1	x	n	-96	n	n	n
CCn1c2ccccc2c2nnc(SCc3cc(=O)n4ccsc4n3)nc21	n	x	x	x	x	x
COc1ccc(C(=O)NCCn2cc(SCc3c(F)cccc3Cl)c3ccccc32)cc1	n	u	x	n	16µM	u
CCCOc1ccc(C(=O)N(Cc2ccccc2Cl)C2CCS(=O)(=O)C2)cc1 (stereo unspecified)	n	u	x	n	n	u
Cc1cccc(N(CC(=O)NC(C)c2ccccc2)S(=O)(=O)c2ccccc2)c1C (stereo unspecified)	x	u	x	n	u	u
CC(NC(=O)COc1ccccc1)C(=O)NCc1ccc(S(N)(=O)=O)cc1 (stereo unspecified)	n	n	n	n	n	n
CCOCCn1c(SCc2ccc(C)cc2)nc2c1c(=O)[nH]c(=O)n2C	n	13µM	n	n	n	u
Cc1c(C)n(Cc2ccc(F)cc2)c2ccc(C(=O)N3CCN(c4ccc(F)cc4)CC3)cc12	n	21µM	x	n	n	23µM
O=C(/C=C/c1ccc(Cl)c([N+](=O)[O-])c1)Nc1cccnc1	x	n	-53	n	n	n
O=C(CSc1nccn1Cc1ccc(Cl)cc1)Nc1ccc2c(c1)OCO2	n	n	x	n	n	n
NC1=C(Cl)C(=O)c2ccccc2C1=O	x	5.2µM	n	5.6µM	u	4.6µM
O=C(CCN1C(=O)/C(=C/c2ccc(Cl)cc2)SC1=S)Nc1cccnc1	n	29µM	n	n	n	u
COc1ccc(-c2nnc3sc(CCN4C(=O)c5ccccc5C4=O)nn23)cc1	n	n	n	n	n	u
CC(O)(c1cccc(F)c1)c1nc(-c2ccncc2)cs1 (stereo unspecified)	x	15µM	n	n	n	18µM
SMILES	TDP1 inh	TDP1 cell CPT	IL-1B inflam inh	HepG2 tox	TGFb inhibitor	DT40 TDP1 no CPT
C/C(=N\NC(=O)C1CCCC1)c1ccc(Cl)cc1Cl	n	u	n	n	n	n
Cn1nnnc1SCC(=O)N1N=C(c2ccc(Cl)cc2)CC1c1ccco1 (stereo unspecified)	n	21µM	n	n	u	16µM
CCc1cc2c(=O)c(-c3nc4ccccc4n3C)c(C(C)C)oc2c(CN2CCN(C)CC2)c1O	n	7.3µM	n	n	u	12µM
COc1cc(C(=O)OCC(=O)Nc2ccccc2C(=O)NC2CC2)c([N+](=O)[O-])cc1OC	n	n	n	n	n	n
O=C1C[C@H](c2ccc3ccccc3c2)N1S(=O)(=O)c1ccccc1[N+](=O)[O-]	n	x	x	n	n	x
CN(C)c1ccc(C(c2ccc(N(C)C)cc2)C(O)c2ccccc2)cc1 (stereo unspecified)	x	u	-55	n	n	u
COc1ccc(C2NC(=O)c3ccccc3N2)cc1OC (stereo unspecified)	n	n	n	n	n	n
CN(C)/C=C1/N=C(c2ccccc2)OC1=O	n	n	u	n	n	n
COc1ccc(OCCn2c(=N)n(CCO)c3ccccc32)cc1	n	n	n	n	n	u
COc1ccc(C2c3ccc(O)cc3Oc3ncn4nc(-c5ccco5)nc4c32)cc1OC (stereo unspecified)	n	16.4µM	n	n	n	u
OCCN1CCN(CCC=C2c3ccccc3Sc3ccc(Cl)cc32)CC1	n	x	x	x	x	x
N#CC1=C(N)Oc2cc(N)ccc2C1c1cccc(Br)c1 (stereo unspecified)	n	2.9µM	n	n	u	1.5µM
Cc1nn(C2CCS(=O)(=O)C2)c(Cl)c1/C=C/C(=O)OCC(=O)c1c[nH]c2ccccc12 (stereo unspecified)	n	u	n	n	n	u
N#Cc1cc(-c2ccccc2)nc(Oc2ccccc2)n1	n	u	u	n	n	18µM
CCCCC(=O)Nc1nnc(SCC(=O)NCC2CCCO2)s1 (stereo unspecified)	x	n	n	n	n	n
Cc1ccc(C(=O)NCCNC(=O)c2cccnc2)cc1	x	n	n	n	n	n
CCOc1cc(C(=S)N2CCOCC2)ccc1OS(=O)(=O)c1ccc(C)cc1	n	n	n	n	n	u
CCOC(=O)c1c(NC(=O)CSc2ncnc3ccccc23)sc(C)c1C	n	u	n	n	n	15µM
CCCn1c(C)nc2c(NCCN3CCOCC3)nc(C)nc21	n	x	x	x	x	x
COc1ccc(OCC(=O)Nc2ccc3c(c2)nc(CCN2CCN(C)CC2)n3C)cc1	n	u	n	n	n	u
CC1CC(C)CN(C(=O)c2ccc3ccccc3c2)C1 (stereo unspecified)	n	u	-51	n	u	u
Cn1c(/C=C/c2ccccc2[N+](=O)[O-])nc2ccccc2c1=O	5µM	u	n	n	n	u
COc1ccc(NC(=O)COc2coc(CN3c4ccccc4CC3C)cc2=O)cc1 (stereo unspecified)	n	n	n	n	n	n
c1ccc(CNc2nc(Oc3ccncc3)c3sccc3n2)cc1	x	n	n	n	n	n
Cc1ccc(NC(=O)C2CCN(c3ncnc4sc(C)c(C)c34)CC2)cc1S(=O)(=O)N(C)C	x	13µM	n	n	u	9.2µM
Cc1cccc(CNc2ccc(S(=O)(=O)N3CCCCC3)cc2)c1	n	20.6µM	n	n	u	u
O=C(Nc1ccc(OC(F)F)cc1)c1ncc(Cl)c(Cl)c1Cl	n	n	-157.6	n	n	n
COc1ccc(CNC(=O)CN(c2cc(C(F)(F)F)ccc2Cl)S(C)(=O)=O)cc1	x	n	x	n	n	u
COc1ccc(NC(=O)CSc2nc3[nH]ncc3c(=O)[nH]2)c(OC)c1	x	n	n	n	n	n
